The values that follow come from publication PMC4336329 (PLoS ONE, 2015).

The campaign covered roughly 310,000 compounds. About 14,000 (4.5%) showed an effect of 50% or more. The effect is printed as a negative number. What follows is part of a selection rich in strong results, with near analogues and random picks from the rest.
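Further: peak tail current of the secondary pulse compared with the same well before compound.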

This test deals with human ether-à-go-go-related gene (hERG) potassium channel (human, UniProt Q12809). The experiment in a line: primary screen, population patch clamp on CHO cells stably expressing hERG; higher = less effect of the substance.
Chain of human ether-à-go-go-related gene (hERG) potassium channel (Q12809 whole entry, looked up): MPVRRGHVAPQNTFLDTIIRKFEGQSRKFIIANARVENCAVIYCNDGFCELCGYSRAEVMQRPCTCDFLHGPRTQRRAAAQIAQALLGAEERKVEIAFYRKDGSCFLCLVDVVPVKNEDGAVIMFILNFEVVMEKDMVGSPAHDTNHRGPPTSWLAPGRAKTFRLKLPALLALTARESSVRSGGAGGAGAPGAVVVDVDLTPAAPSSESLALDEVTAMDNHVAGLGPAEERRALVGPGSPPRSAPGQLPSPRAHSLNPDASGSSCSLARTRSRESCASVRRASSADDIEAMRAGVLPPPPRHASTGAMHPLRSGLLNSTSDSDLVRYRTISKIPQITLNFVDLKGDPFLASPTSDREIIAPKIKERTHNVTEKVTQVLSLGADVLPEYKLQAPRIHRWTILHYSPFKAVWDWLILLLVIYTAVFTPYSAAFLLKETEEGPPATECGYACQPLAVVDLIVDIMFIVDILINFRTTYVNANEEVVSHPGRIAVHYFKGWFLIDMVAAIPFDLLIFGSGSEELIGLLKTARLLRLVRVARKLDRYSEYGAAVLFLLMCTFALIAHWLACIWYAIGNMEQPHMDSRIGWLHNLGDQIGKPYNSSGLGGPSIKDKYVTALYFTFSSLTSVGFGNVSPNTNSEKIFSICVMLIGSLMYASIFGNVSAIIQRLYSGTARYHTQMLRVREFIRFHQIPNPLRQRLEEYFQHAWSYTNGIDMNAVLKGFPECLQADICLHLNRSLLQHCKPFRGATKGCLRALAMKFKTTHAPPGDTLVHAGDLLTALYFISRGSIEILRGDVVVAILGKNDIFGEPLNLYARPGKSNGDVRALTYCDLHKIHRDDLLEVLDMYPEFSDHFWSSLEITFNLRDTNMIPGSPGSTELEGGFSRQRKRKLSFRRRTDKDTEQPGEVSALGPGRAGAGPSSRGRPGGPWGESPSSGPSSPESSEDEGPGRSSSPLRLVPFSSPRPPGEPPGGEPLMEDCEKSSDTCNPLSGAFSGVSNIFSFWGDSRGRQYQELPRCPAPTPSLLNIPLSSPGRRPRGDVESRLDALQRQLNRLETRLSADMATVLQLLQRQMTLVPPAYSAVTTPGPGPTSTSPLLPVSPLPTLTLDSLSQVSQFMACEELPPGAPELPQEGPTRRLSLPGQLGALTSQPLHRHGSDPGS
With `NC(=O)c1ccccc1NCC(=O)c1ccc(Cl)cc1`, the “hERG current change (%, negative = inhibition) at 10uM” value was found to be 16.4%.
With `CCOC(=O)C1(CCCc2ccccc2)CCN(Cc2cnn(C)c2)CC1`, the “hERG current change (%, negative = inhibition) at 10uM” value is -71.6%.
The value for `Cl.c1ccc(CNc2nc3ccccc3n2CCN2CCOCC2)nc1` was -15.5%.
The same measure for `Cc1ccccc1CC(=O)Nc1ccc2c(C)cc(=O)oc2c1`: -15.3%; for `CCCCOc1ccc(C(=O)Nn2cnnc2)cc1`: -0.225%.
The value for `Cc1cc(=O)oc2cc(OC(C)C(=O)NC3CCCC3)ccc12` (stereo not shown) was -33.4%; that for `CC1CCCCN1S(=O)(=O)c1ccc(S(=O)(=O)N2CCCC2)cc1` (stereo not shown) was 5.9%; that for `Cc1cccc(N2CCN(C(=O)CCS(=O)(=O)c3ccc4c(c3)oc(=O)n4C)CC2)c1C` was -51.2%.
Consider `COc1cccc(-c2nc(N3CCN(C)CC3)c3ccccc3n2)c1O`, for which the “hERG current change (%, negative = inhibition) at 10uM” value was found to be -30.8%.
The value for `Cn1cnc2cc(NCc3ccccc3Cl)ccc21` was -35%; that for `COc1ccc(C(=O)N2CCN(c3ccc(C)cc3)CC2)cc1OC` was -21.8%; that for `O=C(NCC1CCCO1)c1ccc(Cn2c(=S)[nH]c3ccccc3c2=O)cc1` (stereo not shown) was 18.2%.
The same measure for `Oc1ccccc1-c1nc(NCc2ccco2)c2ccccc2n1`: 1.8%.
The value for `CCOc1ccc(OCCN(C)Cc2ccccc2)cc1.O=C(O)C(=O)O` was -45.8%; that for `COCCC1CCCCN1C(=O)c1cccc(OC2CCN(C3CCCC3)CC2)c1` (stereo not shown) was 17.6%; that for `CN(CC(=O)NCC1CCCCC1)CC(=O)Nc1ccccc1Br` was -21.2%.
`CCCCNCc1ccc(OCc2ccc(Cl)nc2)c(OC)c1.Cl`: the “hERG current change (%, negative = inhibition) at 10uM” value is given as -32.7%.
The same measure for `CC(=O)c1ccc(NC(=O)c2cc(C)nc3ccccc23)cc1`: 16.5%.
For `C#CCOC(=O)c1ccccc1C(=O)O`, the “hERG current change (%, negative = inhibition) at 10uM” value is on record as 7.07%.
Turning to `O=C(N/C(=C\c1cccnc1)c1nc2ccccc2[nH]1)c1cccc(Br)c1`, the “hERG current change (%, negative = inhibition) at 10uM” value is given as -54.9%.
Take `CCOc1cc2c(cc1OCC)-n1cccc1C(c1ccc(OC(F)F)cc1)NC2.Cl` (stereo not shown): the “hERG current change (%, negative = inhibition) at 10uM” value is recorded as -65.3%.
For the molecule `CC(=O)Nc1ccc(OCC(O)CN2CCN(S(=O)(=O)c3ccc(NC(C)=O)cc3)CC2)cc1` (stereo not shown), the “hERG current change (%, negative = inhibition) at 10uM” value is recorded as -8.63%.
The value for `CC(=O)c1ccc(NS(=O)(=O)c2cccc(C)c2)cc1` was -1.86%; that for `Cc1ccc2sc(N(CCCN(C)C)C(=O)c3ccc(Br)s3)nc2c1C.Cl` was -71.7%.
As for `CC1CCC2(CC1)NC(=O)N(CC(=O)Nc1cccc(C#N)c1)C2=O` (stereo not shown), the “hERG current change (%, negative = inhibition) at 10uM” value is 9.8%.
